Bioassay records: PubChem BioAssay, several laboratories
Sampled rows, rich in hits. Any-hit rate of the full collection: about 1.1%.
FXIIa inh mix: human factor XIIa inhibitors, primary screen, biochemical, pooled compound mixtures, fluorogenic substrate | purified FXIIa | inhibition, % at 5 µM | Coagulation factor XII (Homo sapiens), P00748 | AID 684, 2007 | 62,000 compounds, 0.2% hits
Ec RNAP inh: E. coli RNAP inhibitors, biochemical; E. coli RNA polymerase, fluorescence transcription assay; DNA-directed RNA polymerase subunit beta (Escherichia coli (strain K12)), P0A8V2; 62,000 compounds, 0.2% hits; inhibition, %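 (tested at 10 µM)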; in the data active means inhibition above about 20%
Target sequence (P0A8V2 whole entry, looked up): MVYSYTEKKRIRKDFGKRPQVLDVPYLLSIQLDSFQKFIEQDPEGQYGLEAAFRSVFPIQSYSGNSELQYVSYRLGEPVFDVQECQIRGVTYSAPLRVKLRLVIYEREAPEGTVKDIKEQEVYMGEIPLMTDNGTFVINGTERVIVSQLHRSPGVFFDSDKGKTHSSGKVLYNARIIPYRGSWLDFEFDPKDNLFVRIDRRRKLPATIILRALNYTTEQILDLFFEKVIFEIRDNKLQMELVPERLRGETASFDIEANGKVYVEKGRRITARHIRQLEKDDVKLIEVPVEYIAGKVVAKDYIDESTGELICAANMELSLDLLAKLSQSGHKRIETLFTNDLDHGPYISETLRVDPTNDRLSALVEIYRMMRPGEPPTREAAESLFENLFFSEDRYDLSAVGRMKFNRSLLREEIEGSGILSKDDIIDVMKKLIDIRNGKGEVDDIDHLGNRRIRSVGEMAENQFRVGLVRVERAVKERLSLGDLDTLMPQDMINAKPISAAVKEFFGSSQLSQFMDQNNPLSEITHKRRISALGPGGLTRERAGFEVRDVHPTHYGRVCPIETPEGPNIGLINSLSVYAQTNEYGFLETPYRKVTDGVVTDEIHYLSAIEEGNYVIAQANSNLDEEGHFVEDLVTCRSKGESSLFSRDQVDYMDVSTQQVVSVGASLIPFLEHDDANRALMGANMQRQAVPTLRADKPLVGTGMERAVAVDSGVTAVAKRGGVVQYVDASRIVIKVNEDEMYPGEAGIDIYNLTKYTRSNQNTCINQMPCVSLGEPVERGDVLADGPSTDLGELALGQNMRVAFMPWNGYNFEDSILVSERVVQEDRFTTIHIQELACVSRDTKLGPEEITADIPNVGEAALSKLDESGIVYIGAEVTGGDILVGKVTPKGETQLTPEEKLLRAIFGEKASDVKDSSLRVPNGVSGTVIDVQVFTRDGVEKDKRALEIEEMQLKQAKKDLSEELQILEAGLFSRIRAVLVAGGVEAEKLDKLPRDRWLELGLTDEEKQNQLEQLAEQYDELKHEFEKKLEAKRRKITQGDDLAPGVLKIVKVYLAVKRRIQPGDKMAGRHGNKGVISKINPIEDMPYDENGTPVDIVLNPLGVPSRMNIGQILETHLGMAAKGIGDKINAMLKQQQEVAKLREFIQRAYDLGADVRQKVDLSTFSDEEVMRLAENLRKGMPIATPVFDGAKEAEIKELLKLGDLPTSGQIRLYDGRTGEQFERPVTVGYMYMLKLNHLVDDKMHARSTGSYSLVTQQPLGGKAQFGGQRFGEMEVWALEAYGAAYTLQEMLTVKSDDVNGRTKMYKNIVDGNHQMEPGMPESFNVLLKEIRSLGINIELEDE
C1s inh: complement C1s protease inhibitors, primary screen, biochemical, 10-compound mixtures | 62,000 compounds, 0.16% hits | AID 538, 2006 | purified C1s, fluorogenic AMC substrate, pooled mixtures | mean inhibition % of two 10-compound mixtures (active compounds read high), % at 5 µM (by protocol) | Complement C1s subcomponent (Homo sapiens), P09871;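 active means inhibition above 20% in each of the two 10-compound mixture wells holding the compound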
BAP1 block: inhibitors of BAP1 deubiquitinase, primary screen, biochemical, Ub-AMC fluorescence, kinetic; recombinant BAP1, Ub-AMC hydrolysis fluorescence kinetic; active compounds read low; Ubiquitin carboxyl-terminal hydrolase BAP1 (Homo sapiens), Q92560; AID 436, 2006; calls only at 20 µM; 72,000 compounds, 0.48% hits;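 active means activity remaining at or below 50% of control, provided the compound also passes the data quality filters; inactive means the rest, including low values that fail the filters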
Cathepsin G inh: human cathepsin G inhibitors, primary screen, biochemical, pooled compound mixtures, AMC fluorescence | P08311 | purified enzyme, AMC-tetrapeptide fluorescence | inhibition, % at 5 µM (by protocol) | 62,000 compounds, 0.2% hits | AID 581, 2007;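 active means inhibition above 20% in each of the two mixture wells holding the compound; inactive means inhibition of 20% or less in either well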
FXIa mix inh: FXIa protease inhibitors in compound pools, primary screen, biochemical, 10-compound mixtures; Coagulation factor XI (Homo sapiens), P03951; purified FXIa, fluorogenic substrate, pooled mixtures; inhibition, % at 5 µM; 62,000 compounds, 0.19% hits; AID 680, 2007;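 further: each value is inhibition by a whole ten-compound pool holding the compound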
BAP1 inh confirm: BAP1 deubiquitinase inhibitors, hit retest, confirmation, orthogonal assay, biochemical, Ub-ethyl ester substrate, HPLC readout; shares compounds with BAP1 block; purified BAP1, Ub-ethyl ester hydrolysis; active compounds read low; % of control activity, % at 20 µM; 310 compounds, 8% hits;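 active means percent of control activity at or below 60%; inconclusive means HPLC trace unusable from injection failure or solvent front hiding peaks; inactive means the rest, plus ubiquitin peak ratio over a set limit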
Calls only; n = inactive; u = inconclusive; x = not tested or not shown; + = active, no number. Unless noted, no stated cut-off is given here; in the data, active means inhibition above about 20% (passing the limit was not always enough); inactive means the rest.

SMILES	FXIIa inh mix	Ec RNAP inh	C1s inh	BAP1 block	Cathepsin G inh	FXIa mix inh	BAP1 inh confirm
CCc1ccc(N/C(SCc2cccc(F)c2)=C(/C#N)C(=O)NCc2ccco2)cc1	n	n	n	+	n	n	n
Cc1ccc2cc(CN(Cc3ccc4c(c3)OCO4)Cc3nnnn3Cc3ccco3)c(=O)[nH]c2c1C	n	n	n	+	n	n	n
CCCCNC(=O)c1cc2c(-c3ccc(Cl)cc3)nn(C)c2s1	n	n	n	+	n	n	n
COc1ccc(OC)c(N2C(=O)[C@@H]3C(c4ccccc4Cl)=NO[C@@H]3C2=O)c1	n	n	n	n	n	n	x
Cc1cccc(OCC(=O)Nc2ccc(N3CCN(S(C)(=O)=O)CC3)cc2)c1C	n	n	n	+	n	n	n
COc1ccccc1C(=O)Nc1c(C)n(C)n(-c2ccccc2)c1=O	n	n	n	n	n	n	x
CCOC(=O)c1sc(NC(=O)c2noc3c2CCCC3)c(C(=O)OCC)c1C	n	n	n	+	n	n	n
O=C(OCCCN1C(=O)c2cccc3c(N4CCOCC4)ccc(c23)C1=O)c1cccc([N+](=O)[O-])c1	x	x	x	n	x	x	x
O=C(O)Cn1cc(C(=O)c2cccs2)c2ccccc21	n	n	n	+	n	n	n
COc1cccc(C(=O)NCc2cn3ccsc3n2)c1	n	n	n	n	n	n	x
CCOC(=O)C1CCCN(c2ccc(NC(=O)c3snc4c(=O)[nH]cnc34)cc2)C1 (stereo not given)	n	n	n	+	n	n	n
CC1CCN(S(=O)(=O)c2cccc(C(=O)Nc3ccccn3)c2)CC1	n	n	n	n	n	n	x
Cc1cc(NC(=O)c2cn(C3CCCCC3)c(=O)c3c2c2ccccc2n3C)no1	n	n	n	+	n	n	n
CCCCOc1ccccc1NC(=O)Cn1c(-c2nonc2N)nc2ccccc21	n	n	n	+	n	n	n
CN(C)c1ccc(-c2nn3c(-c4ccc(Cl)cc4Cl)nnc3s2)cc1	n	n	n	+	n	n	n
CCC(C)C(=O)Nc1nnc(-c2cccs2)s1 (stereo not given)	n	n	n	+	n	n	n
COc1ccccc1NC(=O)CCC(=O)N1N=C(c2ccc(Br)cc2)CC1c1ccccc1 (stereo not given)	x	x	x	n	x	x	x
O=C(CSc1nnc(-c2cc3ccccc3cc2O)n1Cc1ccco1)c1ccc(F)cc1	n	n	n	+	n	n	n
O=C(NCc1ccccn1)Nc1ccc2c(c1)OCO2	n	n	n	+	n	n	n
C=CCOc1ccccc1/C=N/O	n	n	n	n	n	n	x
COc1ccc(Cn2nnnc2C(c2ccccn2)N2CCN(c3cc(Cl)ccc3C)CC2)cc1 (stereo not given)	n	n	n	+	n	n	n
CCn1c(N2CCCCC2)nc2c1c(=O)[nH]c(=O)n2C	x	x	x	n	x	x	x
CCCc1ccc(Oc2c(-c3ccc(O)c(C)c3O)n[nH]c2C)cc1	n	n	n	+	n	n	n
COc1ccc(CNS(=O)(=O)c2ccc(S(=O)(=O)N3CCCCC3)cc2)cc1	n	n	n	+	n	n	u
CN(C)c1ccc(C(=O)Nc2cccc3c2C(=O)c2ccccc2C3=O)cc1	x	x	x	n	x	x	x
COc1cccc(C2C(C#N)=C(N)OC3=C2C(=O)CC(c2ccco2)C3)c1OCc1ccc(F)cc1 (stereo not given)	n	n	n	+	n	n	n
COc1ccccc1NC(=O)Nc1c(C)n(C)n(-c2ccccc2)c1=O	n	n	n	+	n	n	n
COc1ccc(CCn2c(SCC(=O)Nc3cc(C)on3)nc3ccccc3c2=O)cc1OC	n	n	n	n	n	n	x
COc1ccc(CNC(=O)CSc2nc3ccccc3o2)cc1	x	x	x	n	x	x	x
CC(=O)OCCNC(=O)c1cc2ccccc2oc1=O	n	n	n	n	n	n	x
